# Assay outcomes deposited in PubChem BioAssay by National Center for Advancing Translational Sciences (NCATS).
# Many of the other results were omitted from the sample, so hits are more common in it than they were.
# TSHR antagonist: antagonists of human thyroid stimulating hormone receptor. P16473. TSHR-expressing cells, TSH-stimulated cAMP HTRF, 2 h; stronger effect = lower value. activity change, negative = inhibition, % at 11.5 µM. 330,000 compounds, 0.2% hits;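 active = activity change below a set negative limit, meaning inhibition stronger than a set level, cut at about -70% in these data; inconclusive = activity change between two set negative limits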; note: % is set by controls: 0 for no effect and ±100 for the full control effect
# Target sequence (P16473 whole entry, looked up): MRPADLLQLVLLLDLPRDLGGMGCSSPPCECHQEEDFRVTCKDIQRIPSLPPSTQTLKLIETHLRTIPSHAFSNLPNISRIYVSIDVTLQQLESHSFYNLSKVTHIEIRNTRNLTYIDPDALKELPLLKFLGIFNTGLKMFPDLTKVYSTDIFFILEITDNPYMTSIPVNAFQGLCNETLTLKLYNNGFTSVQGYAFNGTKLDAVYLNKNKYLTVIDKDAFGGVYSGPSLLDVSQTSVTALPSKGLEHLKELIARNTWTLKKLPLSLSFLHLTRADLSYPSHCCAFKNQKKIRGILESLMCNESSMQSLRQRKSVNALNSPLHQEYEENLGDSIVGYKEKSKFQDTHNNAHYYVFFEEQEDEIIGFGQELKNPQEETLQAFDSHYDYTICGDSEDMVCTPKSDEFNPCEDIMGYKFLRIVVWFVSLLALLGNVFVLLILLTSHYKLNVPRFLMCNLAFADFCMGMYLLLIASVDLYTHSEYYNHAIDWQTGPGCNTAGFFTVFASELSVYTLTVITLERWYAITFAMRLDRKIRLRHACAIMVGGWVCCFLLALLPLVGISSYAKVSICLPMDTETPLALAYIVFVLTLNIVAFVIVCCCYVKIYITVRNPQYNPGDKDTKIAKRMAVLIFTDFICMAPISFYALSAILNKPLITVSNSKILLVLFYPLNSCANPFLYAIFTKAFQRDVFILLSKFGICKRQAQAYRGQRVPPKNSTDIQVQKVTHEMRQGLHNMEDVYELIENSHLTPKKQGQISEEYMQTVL
#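 Competitive HTRF cAMP read-out (cryptate anti-cAMP antibody, cAMP-d2; 30 min, room temperature) in freshly harvested TSHR cells. Compounds added before TSH at EC80 (4nM final), followed by 2 hours' incubation at 37 deg C.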
# PTHR1 agonist: activates the human parathyroid hormone receptor PTHR1 | HEK293 GP2 PTHR1 cells, GloSensor cAMP luminescence, 1 h | Potency, µM (titrated, usually from 115 µM), for the others: at the top dose activation, actives largely listed as activators | 410,000 compounds, 0.075% hits | AID 743266; note: potency is the fitted concentration of half-maximal effect; nearly all actives have a fitted effect of over 55% in size
#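 HEK-293-derived GP2 cells expressing PTHR1 and a GloSensor cAMP reporter, 3,000/well, plated overnight, given luciferin plus IBMX (each 0.5 mM as added) for 1 h at 37 °C, then compound for 1 h at 37 °C. Luminescence was read after 15 min at room temperature.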
# RXFP1 antag: blocks the human relaxin receptor RXFP1; Q9HBX9; HEK293-RXFP1, relaxin-stimulated cAMP HTRF, 30 min; stronger effect = lower value; activity change, negative = inhibition, % at 57.5 µM; 350,000 compounds, 0.59% hits;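 active = activity change of -60% or lower, but not beyond a set lower limit; inconclusive = change between -60% and -40%, or beyond the set limit; inactive = change above -40%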; note: % is set by controls: 0 for no effect and ±100 for the full control effect
# TCR act: activates T cell receptor signaling; primary human leukocytes, anti-CD3, IL-2 HTRF, 48 h; Potency, µM (doses to about 9.22 µM), for inactives: at the top dose activation of IL-2 secretion, usual class: activators; 330,000 tested, under 10 active; note: % of control where 0% means no effect
#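 Primary human leukocytes were stimulated with a-CD3 beads plus compounds for 48 hr without co-stimulation; secreted IL-2 was quantified by HTRF using a-IL-2-K (europium cryptate) and a-IL-2-d2, excited at 320nm with acceptor emission read at 665nm.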
# RXFP1 agonist: activates the human relaxin receptor RXFP1. HEK293T-RXFP1 cAMP TR-FRET, 30 min; response scale: percent of porcine relaxin response, buffer zero. Potency, µM (top dose mostly 57.5 µM), for inactives: at the highest dose activation, most hits filed as activators. 370,000 compounds, 0.3% hits. AID 2676; note: potency is the fitted concentration of half-maximal effect; % is set by controls: 0 for no effect and ±100 for the full control effect; nearly all actives have a fitted effect of over 60% in size
#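 HEK293 cells stably expressing RXFP1, treated 30 min at 37C with compounds plus PDE4 inhibitor Ro 20174; cAMP measured by HTRF TR-FRET. Normalized to buffer and 29 nM porcine relaxin; EC50 by Hill fit.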
# NPSR antagonist: neuropeptide S receptor (human) antagonism, cAMP. Q6W5P4. CHO-NPSR cells, cAMP TR-FRET, antagonist mode. Potency, µM (titrated, usually from 38.3 µM), for inactives: top-dose activity change, negative = inhibition, most hits filed as inhibitors. 220,000 compounds, 1% hits. AID 1461; note: potency is the fitted concentration of half-maximal effect; % is set by controls: 0 for no effect and ±100 for the full control effect; nearly all actives have a fitted effect of over 50% in size
# * marks the source's active call; other numbers are inactive results; i = inactive; ? = inconclusive; / = no result shown; [ ] = dose if it differs, or a comment. Unless noted, calls come from the whole dose curve; as a rule, active = well fitted curve in the direction sought with a large enough effect; inconclusive = small, poorly fitted or top-dose-only effect, or another doubt; inactive = no such curve, though single readings can be large; an effect the other way counts as inactive or inconclusive.
SMILES,TSHR antagonist,PTHR1 agonist,RXFP1 antag,TCR act,RXFP1 agonist,NPSR antagonist
Cc1oc(=O)c(NC(=O)c2cccc(Cl)c2)cc1C(=O)c1ccccc1,8.9,i,-37.1,3.0%,0.2%,7.94µM*
CCc1cccc2c(SC(C)C(=O)NCC3CCCO3)nc(-c3ccccc3)nc12 (centres undefined),-3.2,i,7.1,-9.5%,-1.6%,-1.7%[46.1 µM]
Cc1cc(C)c(S(=O)(=O)NCC(c2ccc(N(C)C)cc2)N2CCOCC2)c(C)c1 (centres undefined),/,-8.1%,-27.2,/,5.8%,/
CC(NC(=O)Nc1nnc(C(F)(F)F)s1)(C(F)(F)F)C(F)(F)F,-94.1*,-26.2%[57.5 µM],-7.7,2.2%,2.3%,10µM*
Cc1cc(=O)n(CC(=O)Nc2ccc(Cl)c(Cl)c2)c(-n2nc(C)cc2C)n1,/,?,?,/,1.6%,/
O=[N+]([O-])c1ccc(N=Nc2ccc(O)cc2O)cc1,-74.0*,-24.9%,-6.6,0.4%,-0.2%,10µM*
CCN(CC)CCN1C(=O)c2cccc3cc(N)cc(c23)C1=O,-75.9*,-48.7%,-9.1,-22.1%,8.4%,?
CC(C)NC(=O)c1ccc(C=O)cc1,/,/,15.3,/,/,/
O=[N+]([O-])c1cc2c(c(CSc3ncccn3)c1)OCOC2,8.0,-4.0%,11.1,4.9%,14.1µM*,-9.2%
CCCCCCCCCCCCCCC(O)C[N+](C)(CCO)CCO (centres undefined),/,i,-60.8*,-4.5%,/,/
NC(=S)c1cc2ccc(O)cc2oc1=O,47.7,-4.2%,/,-1.0%,12.6µM*,5.01µM*
NS(=O)(=O)c1ccc(CCNC(=O)Cn2c(=O)c3cccn3c3ccc(F)cc32)cc1,/,-21.7%,-19.1,/,24.0%,/
N/C(=N\OC(=O)COc1ccc2ccccc2c1Br)c1cccnc1,-4.6,/,/,/,15.8µM*,-30.3%
Cc1cccc(Cn2cc(SCC(=O)Nc3nccs3)c3ccccc32)c1,-9.0,-22.1%,0.1,4.4%,0.2%,?
CC(C)(C)c1ccc(/C=C/C(=O)Nc2ccc(S(N)(=O)=O)cc2)cc1,/,-10.4%,/,/,1.3%,/
Cc1ccc(C(=O)N(Cc2ccco2)Cc2sccc2C)cc1,/,i,-98.2*,/,-0.2%,/
C/C(=N/n1cnnc1)c1cccnc1,-3.4,15.8µM*,-6.5,-27.3%,0.0%,8.6%[46.1 µM]
C=CCn1c(=O)[nH]c2cc(C(=O)N3CC=C(c4ccccc4)CC3)ccc2c1=O,-3.4,-8.0%,-72.3*,2.5%,1.2%,-16.1%
CCOc1ccccc1Oc1nc(C)nc2c1oc1ccccc12,/,-9.4%,-21.8,/,1.4%,/
Cn1c(CNC(=O)c2ccco2)nnc1SCC(=O)c1ccccc1,19.9,-23.0%,-7.3,1.9%,-0.2%,10.3%
Cc1ccc2nc(C)c(C(=O)N/N=C/c3ccc(C(=O)O)cc3)cc2c1,7.6,-7.3%,-62.3*,0.6%,-2.3%,-16.2%
COc1ccc(CC(=O)NNC(=O)c2ccccn2)cc1,21.6,-2.9%,-61.5*,2.4%,1.7%,/
Cc1ccc(C)c(OCC(O)CN2CCC(Cc3ccccc3)CC2)c1 (centres undefined),-7.3,-33.3%,-69.6*,0.2%,2.3%,/
COC(=O)c1sc(NC(=S)NC(=O)c2ccccc2F)nc1C,3.6,-12.1%,-4.1,-29.1%,35.5µM*,12.6µM*
CCOC(=O)C1CCN(C(=O)c2cc3c(ccc4ccccc43)o2)CC1,-4.5,-34.3%,1.0,-3.3%,7.1%,/
SMILES,TSHR antagonist,PTHR1 agonist,RXFP1 antag,TCR act,RXFP1 agonist,NPSR antagonist
COc1ccccc1N1CCN(C(=O)CSc2nc3ccccc3nc2Cc2ccccc2)CC1,/,-17.6%,/,/,4.7%,/
CC(C)(C)OC(=O)NCCc1nnc(S(=O)(=O)Cc2ccc(Cl)cc2Cl)o1,-78.1*,-22.7%,-4.4,2.2%,0.6%,?
CN(C)c1ccc(/C=C/c2ccc3c4ccccc4ccc3[n+]2-c2ccccc2)cc1,-47.9,-27.3%,?,16.9%,-9.5%,10µM*
Cc1ccc(N2CCN(C(=O)CCS(=O)(=O)c3cc4c(cc3Cl)NC(=O)CO4)CC2)c(C)c1,/,-6.8%,-18.0,/,2.0%,/
COc1ccc(OC)c2c1C(=O)CC2C (centres undefined),/,i,9.3,/,/,/
CCOC(=O)c1c(NC(=O)CSc2n[nH]c(-c3ccco3)n2)sc(C)c1C,-2.2,-1.3%,-74.8*,-3.6%,-1.1%,-8.5%[46.1 µM]
CSc1ccc(C2C(C(=O)c3ccco3)=C(O)C(=O)N2c2nnc(SC)s2)cc1 (centres undefined),0.3,-25.8%,-1.8,-2.0%,15.8µM*,/
O=C(Nc1ccc(N2CCCC2)c(Cl)c1)c1ccc([N+](=O)[O-])o1,2.8,-17.4%,-8.1,1.4%,-0.5%,7.94µM*
C[C@@H]1CC=C[C@H]2[C@H]1C(=O)N(Cc1ccccc1)[C@H]2c1ccc2ccccc2c1Br,-1.8,-87.2%,/,-8.7%,0.0%,10µM*
Cc1ccc(-c2nnc(Nc3ccc(O)cc3)c3ccccc23)cc1S(=O)(=O)NCC1CCCO1 (centres undefined),/,-28.2%,-13.0,/,3.2%,/
COc1cc(C2C(C#N)=C(N)Oc3c2ccc2ccccc32)ccc1OCC(=O)Nc1cccc(C)c1 (centres undefined),0.6,-13.3%,-78.4*,-0.7%[46.1 µM],-1.9%,-10.8%
Cc1ccc(N2CCN(C(=O)c3c(C)oc4ncnc(N5CCCCC5)c34)CC2)c(C)c1,/,-63.2%,/,/,-1.5%,/
Cc1ccccc1CSc1cn(CC(=O)N2CCCC2)c2ccccc12,/,-7.3%,?,/,3.9%,/
COc1cccc(C(=O)NNC(=O)C(=O)Nc2cccc(Cl)c2C)c1,-5.4,-11.7%,-69.5*,-0.1%,0.9%,/
Cc1cc(SCC(=O)N/N=C/c2ccc(O)c(O)c2)nc2ccccc12,11.9,-29.3%,-67.0*,1.6%,-3.4%,/
COc1ccc(NS(=O)(=O)c2ccc(NC(=S)NC(=O)/C=C/c3ccccc3)cc2)nn1,-19.0,-31.6%,-13.5,1.7%[46.1 µM],3.9%,7.94µM*
O=C1COc2ccc(-c3csc(=Nc4ccc(OC(F)F)cc4)n3CC3CCCO3)cc2N1 (centres undefined),-21.2,-0.1%[57.5 µM],-20.3,1.3%,0.4%,?
CCc1ccc(CN(Cc2ccco2)C(=O)c2ccc(C)cc2)cc1,/,-5.5%,-67.9*,/,-1.4%,/
Cc1ccc(CNC(=O)CN2C(=O)COc3ccc(S(=O)(=O)N4CCC(C)CC4)cc32)cc1,/,i,-5.1,/,2.5%,/
